# Among all 310,000 compounds or so, about 14,000 (4.5%) showed an effect of 50% or more. The effect is printed as a negative number. What follows is part of a selection rich in strong results, with near analogues and random picks from the rest.
# Target: human ether-à-go-go-related gene (hERG) potassium channel (human, UniProt Q12809)
# Assay: primary screen, population patch clamp on CHO cells stably expressing hERG; higher = less effect of the substance
# 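Also: peak tail current of the secondary pulse compared with the same well before compound.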
# human ether-à-go-go-related gene (hERG) potassium channel, sequence (Q12809 whole entry, looked up): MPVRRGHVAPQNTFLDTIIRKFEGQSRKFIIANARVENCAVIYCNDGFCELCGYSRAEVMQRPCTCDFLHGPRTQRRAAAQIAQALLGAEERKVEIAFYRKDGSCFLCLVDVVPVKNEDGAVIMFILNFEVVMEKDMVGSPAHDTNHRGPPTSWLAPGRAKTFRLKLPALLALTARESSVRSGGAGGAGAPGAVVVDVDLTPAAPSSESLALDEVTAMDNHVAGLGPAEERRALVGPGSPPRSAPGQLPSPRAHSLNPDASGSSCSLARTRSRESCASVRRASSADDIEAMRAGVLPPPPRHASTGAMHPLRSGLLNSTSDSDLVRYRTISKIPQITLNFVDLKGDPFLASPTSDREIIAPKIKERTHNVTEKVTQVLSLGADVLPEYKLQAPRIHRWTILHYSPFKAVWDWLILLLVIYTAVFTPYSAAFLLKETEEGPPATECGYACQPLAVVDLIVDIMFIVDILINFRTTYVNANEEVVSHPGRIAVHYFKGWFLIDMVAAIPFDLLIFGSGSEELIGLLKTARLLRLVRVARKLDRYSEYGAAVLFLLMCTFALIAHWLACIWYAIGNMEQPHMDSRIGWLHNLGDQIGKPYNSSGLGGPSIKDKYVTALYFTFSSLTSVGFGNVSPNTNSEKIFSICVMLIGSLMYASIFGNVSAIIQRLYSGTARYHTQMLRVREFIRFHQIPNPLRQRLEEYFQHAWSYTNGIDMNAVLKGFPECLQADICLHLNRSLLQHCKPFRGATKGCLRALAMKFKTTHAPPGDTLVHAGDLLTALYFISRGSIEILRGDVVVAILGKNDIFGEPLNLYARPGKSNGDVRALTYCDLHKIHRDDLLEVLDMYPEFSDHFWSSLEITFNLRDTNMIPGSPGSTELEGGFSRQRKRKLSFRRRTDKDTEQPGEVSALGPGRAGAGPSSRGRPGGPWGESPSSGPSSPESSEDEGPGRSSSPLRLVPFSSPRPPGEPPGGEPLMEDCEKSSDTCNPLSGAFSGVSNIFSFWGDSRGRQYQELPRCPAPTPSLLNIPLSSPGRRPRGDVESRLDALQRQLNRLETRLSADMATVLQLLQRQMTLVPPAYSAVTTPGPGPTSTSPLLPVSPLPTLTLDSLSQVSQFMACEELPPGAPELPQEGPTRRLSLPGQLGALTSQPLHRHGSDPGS
row,Compound,"hERG current change (%, negative = inhibition) at 10uM"
1,O=C(Nc1cccc(S(=O)(=O)N2CCCC2)c1)c1ccc2c(=O)n3c(nc2c1)CCCCC3,-57.1%
2,O=C(CCCCCNC(=S)Nc1ccc(Cl)cc1)C[N+](=O)[O-],12.9%
3,O=C(CSC1=NCCS1)Nc1ccc(S(=O)(=O)NC2CCCCC2)cc1,-8.65%
4,O=C(Nc1ccccc1)N(CCCN1CCOCC1)Cc1ccccc1F,-20.6%
5,O=C(CSc1nc2ccccc2c(=O)n1Cc1ccco1)N1CCCCCC1,-76.4%
6,COc1ccc(OC)c(N(CC(=O)NCCSCc2ccco2)S(=O)(=O)c2ccc(OC)c(OC)c2)c1,-22.6%
7,COc1ccc(C(=O)NC2CC2)cc1OC1CCN(Cc2ccccc2O)CC1,-102%
8,COc1ccc([C@H]2CC(=O)C=C(c3ccc(F)cc3OCc3ccccc3)C2)cc1OC,12.1%
9,COc1ccc(CCN(C)C2CCCN(C(=O)CCSC)C2)cc1OC (stereo not drawn),-57.2%
10,CC(C)CNc1c2c(nc3ccccc13)CCC2.Cl,-69.2%
11,O=C(N/N=C\c1cccc(F)c1)c1ccc(-c2ccccc2)cc1,27%
12,CCN(CC)CC(=O)Nc1c2c(nc3ccccc13)N(C)CC2.O=C(O)C(=O)O,16.5%
13,Cc1ccc(S(=O)(=O)N2C(=O)/C(=C3\SC(=S)NC3=O)c3ccccc32)cc1,10%
14,Cn1c(SCc2ccc(C#N)cc2)nnc1-c1ccccc1,-29%
15,O=C(Nc1ccccc1N1CCCC1)c1cc(Cl)ccc1Cl,-2.72%
16,O=C(COC(=O)c1ccc(NS(=O)(=O)c2ccc3c(c2)OCCO3)cc1)NC1CC1,-1.56%
17,OCCC1CN(CCCc2ccccc2)CCN1CCc1ccccc1 (stereo not drawn),-77.2%
18,CCCCOc1ccc(C(=O)C(CN2CCOCC2)c2ccccc2)cc1 (stereo not drawn),-1.42%
19,FC(F)(F)c1cccc(Cc2noc(CN3CCCC(CN4CCCC4)C3)n2)c1 (stereo not drawn),-45.5%
20,COc1ccc(NC(=O)Cn2nnc(C(=O)Nc3ccc(F)c(Cl)c3)c2N)cc1,25.9%
21,CCCn1c2ccccc2c2cnn(CC(=O)NCCCN3CCCCC3CC)c(=O)c21 (stereo not drawn),-62.2%
22,CN1CCN(CCCNC(=O)c2ccc3c(=O)n(CCc4ccccc4)c(=O)[nH]c3c2)CC1,15.3%

row,Compound,"hERG current change (%, negative = inhibition) at 10uM"
1,Cc1cccc(NC(=S)NC2CCSc3ccccc32)c1 (stereo not drawn),14.5%
2,OCCC1CN(Cc2ccc3c(c2)CCO3)CCN1Cc1ccc(F)cc1 (stereo not drawn),-72.9%
3,CCCC12CN3CCN(CC(C3)/C1=N\NC(=O)c1ccc(C(C)(C)C)cc1)C2,-14.4%
4,N#CCCn1cc(C(=O)O)c(-c2cc3ccccc3o2)n1,24.6%
5,NC(=O)CC(NC(=O)c1ccc(Br)cc1)c1ccc(N2CCN(c3ccc(F)cc3)CC2)c([N+](=O)[O-])c1 (stereo not drawn),6.16%
6,COCCn1c(=NC(=O)CSCC(=O)N2CCOCC2)sc2cc(C)ccc21,-14.8%
7,C=C(C)COc1ccc(-c2nc(N)ncc2-c2ccccc2OC)c(O)c1,-31.6%
8,CCOC(=O)N1CCC(N(CCN(C)C)C(=S)Nc2cccc(Cl)c2C)CC1,12.5%
9,COc1cccc(NC(=O)c2ccc(-c3ccc([N+](=O)[O-])cc3)o2)c1,-36.2%
10,Cc1ccc(-n2ncc3c2CC(C)(C)CC3NC(=O)c2ccncc2)cc1 (stereo not drawn),-72.2%
11,COCCNC(=O)/C(C#N)=C/c1cccc(/C=C(\C#N)C(=O)NCCOC)c1,0.707%
12,CC(=O)c1ccc(N2CCN(CC(O)COCc3ccco3)CC2)cc1 (stereo not drawn),-56.3%
13,O=C(Cc1ccccc1F)Nc1ccc(SC(F)F)cc1,14%
14,Cc1ccc2c(c1)nnn2C1CCN(C(=O)C23CC4CC(CC(C4)C2)C3)CC1,1.11%
15,O=C(CSc1ncnc2ccccc12)Nc1cc(S(=O)(=O)N2CCCCC2)ccc1Cl,14.4%
16,O=C(CSc1nc(=O)n(CCCN2CCOCC2)c2c1CCC2)Nc1ccc([N+](=O)[O-])cc1,-60.4%
17,COc1ccc(O)c(-c2cc(-c3cccs3)[nH]n2)c1,0.169%
18,COc1cc2nc(CN3CCN(S(=O)(=O)c4ccc(C)c(C)c4)CC3)[nH]c(=O)c2cc1OC,-16.8%
19,COC(=O)Cn1c2ccc(C)cc2c2nc(C)sc21,-7.39%
20,O=C(Nc1nnc(S(=O)(=O)N2CCOCC2)s1)c1ccccc1F,16.7%
21,C#CCNC(=O)C1=C[C@@H](c2ccc(Br)cc2)[C@H](CCCO)[C@@H](OCC)O1,-28.4%
22,COC(=O)C(C)Sc1nc2c(c(=O)[nH]c(=O)n2C)n1CCCc1ccccc1 (stereo not drawn),-72.2%

row,Compound,"hERG current change (%, negative = inhibition) at 10uM"
1,C=CCN1C(=O)NC(=O)/C(=C/c2ccc(OC)c(COc3ccc(NC(C)=O)cc3)c2)C1=O,8.75%
2,COC(=O)c1ccc(COc2ccccc2/C=C(\C#N)C(=O)Nc2ccc(C)cc2C)cc1,-11.1%
3,C=CCN1C2CCCC1CC(NC(=O)Nc1cc(C)cc(C)c1)C2 (stereo not drawn),-51.8%
4,CCC(Sc1nc2ccccc2c(=O)n1CC1CCCO1)C(=O)NCc1cccnc1 (stereo not drawn),-23.5%
5,CS(=O)(=O)N(CC(=O)NCCSCc1ccccc1Cl)c1ccccc1F,-35.4%
6,Nc1c(C(=O)NCCN2CCOCC2)c2nc3ccccc3nc2n1-c1ccc2c(c1)OCO2,-33.5%
7,Cc1ccc(CNC(=O)c2cc(S(=O)(=O)N3CCOCC3)cn2C)cc1,-12.5%
8,Cc1ccc(-c2cc(C(=O)N3CCN(C(=O)c4ccco4)CC3)[nH]n2)cc1C,5.83%
9,COc1ccc(-c2nnc(OC)c3ccccc23)cc1,-7.99%
10,COc1cccc(CN2CCN(Cc3cccc4c3OCO4)CC2CCO)c1 (stereo not drawn),-23.2%
11,COc1cccc(CN(C)CC(=O)Nc2c(C)cccc2C(C)C)c1,-12.2%
12,C=CCOC(=O)/C(=C\c1ccccc1)NC(=O)c1ccco1,1.97%
13,Cc1cc(C(C)(C)C)ccc1OCC(=O)N/N=C\c1c(C)n(C)n(-c2ccccc2)c1=O,-66.3%
14,O=C(CN1CCN(c2ccccc2)CC1)N/N=C/c1cccc(F)c1,4.27%
15,Cc1oc2cc(O)cc(O)c2c(=O)c1-c1ccc2c(c1)OCCCO2,3.88%
16,CCOc1ccc(C2C=C(c3ccccc3)Nc3ncnn32)cc1 (stereo not drawn),-47.2%
17,O=C1CC2C(=O)NCCN2C(=NC(=O)c2ccc(Cl)cc2)N1 (stereo not drawn),-15.7%
18,Clc1cccc(OCCCCN2CCCCC2)c1,-36.6%
19,O=C(CN1CCN(c2ccc(F)cc2)CC1)Nc1ccc(S(=O)(=O)N2CCOCC2)cc1,0.845%
20,CC1(c2ccc(OC(F)F)cc2)NC(=O)N(CC(=O)Nc2ccc(S(N)(=O)=O)cc2)C1=O (stereo not drawn),1.64%
21,Cc1cc(NC(=O)CSc2nc3c(C)c(C)ccc3cc2C)no1,-44.6%
22,CN(c1ccccc1)c1nc(N)c([N+](=O)[O-])c(Nc2cccc(F)c2)n1,24%

row,Compound,"hERG current change (%, negative = inhibition) at 10uM"
1,O=C(O)C(=O)O.O=C(c1ccc(F)cc1)N1CCN(C2CCCCC2)CC1,-62.1%
2,Cc1oc(-c2ccc(Cl)cc2)nc1CN1CCC(C(=O)NCc2cccs2)CC1,-61.5%
3,COc1cccc(CC2(CO)CCN(Cc3ccc4cccc(F)c4n3)CC2)c1,-64.4%
4,CN1CCN(c2ccccc2NC(=O)c2ccccc2F)CC1,-70.8%
5,Cc1ccc(CN(Cc2cccnc2)C(=S)Nc2cccc(Cl)c2C)cc1,8.32%
6,O=C(c1ccco1)N1CCN(C(c2ccc(Cl)cc2)c2nnnn2CC2CCCO2)CC1 (stereo not drawn),-22.1%
7,O=C(c1cc(C(=O)NCc2ccccc2)c(=O)n(Cc2ccccc2)c1)c1cc(Cl)ccc1O,-0.908%
8,Cc1ccc(NCC(=O)N/N=C/c2ccc(OC(=O)c3ccco3)cc2)cc1,1.76%
9,CCOC(=O)N1CCN(C(=O)COC(=O)C2CCN(S(=O)(=O)c3ccc(C)c(C)c3)CC2)CC1,-62.1%
10,CN(Cc1ccccc1Cl)C(=O)c1cc2ccccc2o1,-2.37%
11,CCC(=O)N1CCc2cc(S(=O)(=O)N3CCc4ccccc43)ccc21,2.61%
12,CCOC(=O)N1CCN(C(=O)COc2ccc(S(=O)(=O)NC3CCCCC3)cc2C)CC1,-16.9%
13,Cc1ccc(C2=NS(=O)(=O)N(C)C(C(=O)NCc3ccc(F)cc3)=C2)cc1,-28.4%
14,NC(=O)C1CCN(C(=O)c2ccc(OCC(=O)Nc3cccc(C(F)(F)F)c3)cc2)CC1,1.96%
15,COc1ccc(/C(O)=C2/C(=O)C(=O)N(CCN(C)C)C2c2ccc(C)cc2)cc1Cl (stereo not drawn),5.16%
16,O=CNC1CCCc2c1[nH]c1ccc(Cl)cc21 (stereo not drawn),-9.15%
17,O=C(N/N=C/c1ccc(OC(=O)c2ccc3c(c2)OCO3)cc1)c1cncc(Br)c1,10.8%
18,CCCCCOc1ccc(CSCCNC(=S)Nc2ccccc2)cc1,-5.94%
19,O=C(NNC(=O)C1CCC1)c1cccc(Cl)c1,-5.52%
20,CC(C)(C)c1ccc(OCC(=O)Nc2cccc(S(=O)(=O)NC3=NCCCCC3)c2)cc1,-18.9%
21,Fc1ccccc1Nc1nc(NCc2ccco2)nc(N2CCOCC2)n1,-15.8%
